Molecules are shown by their SMILES. About 83,000 compounds went through this panel and 20% of them were active in at least one assay; those are over-represented in the sample as a whole.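 Assay: single dose, 48 h. Readout: percent growth (0 = no net growth; negative = cell death). Active: <10.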 The source made the active and inactive calls.

This experiment has as its system HOP-62 NSCLC. The experiment in a line: NCI-60 one-dose screen, 48 h (100 = growth as untreated, 0 = no growth, -100 = all killed). The following applies: 10 µM unless noted. On the procedure:
Growth inhibition of the HOP-62 human Non-Small Cell Lung tumor cell line is measured as a screen for anti-cancer activity. Cells are grown in 96 well plates and exposed to the test compound for 48 hours. Compounds are tested at a single concentration, which is 10^-5 M for most compounds. The reported endpoint is percent growth (GI% or GIPRCNT), where numbers from 0 - 100% represent growth inhibition, and numbers from -100% - 0 represent cell death. For example, a value of 40 represents 60% growth inhibition. A value of 0 means no net growth occurred over the course of the experiment. A value of -40 indicates 40% of cells at the beginning of the experiment died by the end of the experiment. A value of -100 means all cells are dead at the end of the experiment.
NCI-60 Human Tumor Cell Lines Screen was performed using the standard one-dose NCI protocol, which is described in more detail at https://dtp.cancer.gov/discovery_development/nci-60/default.htm.
Compounds with GIPRCNT values below 10 were considered active. Activity score was based on GIPRCNT using the following formula: […]
Score is 0 for GIPRCNT values of 100 or above, 50 for GIPRCNT values of 0, and 100 for GIPRCNT values of -100.
For the compound `COc1ccc(-c2nnc(COc3ccc(NC(=O)Nc4cc(C(F)(F)F)cc(C(F)(F)F)c4)cc3F)o2)cc1`, the growth is 12.3% (inactive).
As for `CCOC(Cc1c(N)[nH]c(=S)[nH]c1=O)OCC`, the figure is 102% (inactive).
The same measure for `O=C1/C(=N/O)CCc2ccccc21`: 91.5% (inactive).
On to `CC(C)(C)c1ccc(S(=O)(=O)O)s1`, for which the growth was 99% (inactive).
Consider `N#CCNc1ccccc1N`, for which the growth was 85.2% (inactive).
The same measure for `COc1cccc(-c2nnc(N)o2)c1`: 102% (inactive); for `O=C(C(=O)N1CCCCC1)c1ccc(OC2OC(CO)C(O)C(O)C2O)cc1` (stereo not given): 104% (inactive).
As for `CCCCCCCCSc1ncnc2c1ncn2CO`, the figure is 82.7% (inactive); as for `OC(Cc1cccnc1)c1ccccc1` (stereo not given), 105% (inactive); as for `O=C(CSc1nnc(Nc2ccccc2)s1)NCCc1ccc(F)cc1`, 103% (inactive).
As for `Cn1cc(-c2nc(-c3c[nH]c4ncccc34)cs2)c2cccnc21`, the figure is 68.2% (inactive).
For `NC(=O)SCC(=O)Nc1ccccc1-c1ccccc1`, the growth was 116% (inactive).
As for `COc1cc(C2NC(c3ccc(Cl)cc3)C(C)C(=NC(=O)c3cnccn3)C2C)cc(OC)c1OC` (stereo not given), the figure is 117% (inactive); as for `COc1ccc(-c2cn(-c3ccccc3)c(-c3ccccc3)n2)cc1OC`, 102% (inactive).
In the case of `N#Cc1c(N)[nH]c(S)c1C#N`, the growth is 100% (inactive).
As for `O=C1CN(CO)C(=O)CN1CO`, the figure is 106% (inactive); as for `CCCc1cccc(CCC)c1O`, 106% (inactive).
Turning to `COc1cc(C2NC(c3ccc(Cl)cc3)C(C)/C(=N/NC(N)=S)C2C)cc(OC)c1OC` (stereo not given), the growth is 99% (inactive).
As for `COC(=O)C[C@@H]1CC=CC(=O)/C1=C(O)/C=C/c1ccccc1`, the growth was -42.8% (active).
The same measure for `COc1ccc(COC(C)=O)cc1`: 101% (inactive); for `O[C@@H]1Cc2ccc3ccccc3c2N[C@H](c2ccoc2)C1`: 98.8% (inactive).
As for `O=C(O)c1ccc(NC(=O)c2cccc(Nc3ccnc(C(F)(F)F)c3)c2)cc1`, the figure is 107% (inactive); as for `CCCCCCCCCCSc1ncnc2nc[nH]c12`, 86.3% (inactive); as for `O=c1[nH]c(Cl)nc2c1cnn2-c1ccccc1`, 91.3% (inactive).
On to `CCC(CC)NCCCCCNc1cc(OC)cc2cccnc12`, for which the growth is 84.6% (inactive).
The same measure for `CC(C)c1nc(N(C)S(C)(=O)=O)nc(-c2ccc(F)cc2)c1/C=C/[C@@H](O)C[C@@H](O)CC(=O)O`: 108% (inactive).
The same measure for `COc1cc(/C=C/C(=O)c2c(-c3ccc(Cl)cc3)nc3sc(C)nn23)cc(OC)c1OC`: 98.8% (inactive); for `CCOC(=O)/C=C(/C)Sc1cc(O)c2ccccc2c1O`: 157% (inactive).
As for `CCCCc1nc(Cl)c(CO)n1Cc1ccc(-c2ccccc2-c2nn[nH]n2)cc1`, the figure is 97.7% (inactive); as for `COc1ccc2c(c1)nc(N)c1c3cc(OC)c(OC)cc3cn21`, 76.9% (inactive); as for `O=C(C(Br)Br)C(Br)C(Br)c1ccccc1` (stereo not given), 109% (inactive).
In the case of `O=C1N(C2CCCCC2)C(=O)N1C1CCCCC1`, the growth was 57.5% (inactive).
The same measure for `COc1cc(OC)c2sc(-c3ccc(-n4cncc4-c4ccc(N)cc4)cc3)nc2c1`: 110% (inactive); for `COc1ccc2c(c1)nc(N)c1c3ccccc3cn21`: 85.6% (inactive); for `Nc1ccc(C2=NN(c3ccccc3)C(c3ccc(Cl)cc3)C2)cc1` (stereo not given): 87.2% (inactive).
Take `Cc1ccc(C(=O)Nc2ccc(Cl)cc2C(=O)NCc2ccccc2)cc1`: the growth was 88.3% (inactive).
Turning to `Cc1cc2c(cc1[N+](=O)[O-])NC(CNC(C)C)CC2` (stereo not given), the growth is 103% (inactive).
With `O=C1/C(=C/c2ccc3cccc(Cl)c3n2)SC(=S)N1CCc1ccc(O)cc1`, the growth is 86.7% (inactive).
For the compound `C/C(=C\CCc1ccsc1)CC/C=C(\C)CCCN1CCN(CCO)CC1`, the growth is 69.1% (inactive).
Take `CC/C(=C\c1ccc(N(C)C)cc1)c1ccncc1`: the growth was 46.6% (inactive).

(Values after PubChem BioAssay (NCI).)
